In the library only some 4.3% were active in any assay of this set; here they are far more common.
esBAF inh: Bmi1 luciferase reporter increase in mESCs, primary screen, esBAF inhibitor project, mouse ES cells, Bmi1 luciferase knock-in, single point | 2% of 350,000 active | reporter increase, % at 12.5 µM | 24 h; 100% = twice the neutral-well signal; in the data active = activation above about 40%;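 also: a rise in the Bmi1 reporter signal indicates esBAF inhibition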
HSF1 inh: HSF1 inhibitors in luciferase reporter cells, primary screen, cell-based, NIH3T3, luminescence; NIH3T3-HGL HSE-luciferase, MG132-induced, luminescence 8 h; hits give low values; activity change, negative = inhibition, % at 7.5 µM (by protocol); 0.77% of 300,000 active;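 active = more than half of replicate wells show activity change below -50%, luminescence cut by over half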;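 also: luciferase reports HSF-1 transcriptional activity via heat shock element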
Wnt act: Wnt/beta-catenin pathway activators, primary screen, cell-based, plate reader, single point. Wnt/beta-catenin reporter cell assay, activator. AID 743398, 2014. activation, % at 9.35 µM. 1.2% of 300,000 active; in the data active = activation above about 30%, passing the limit was not always enough
MITF TRPM1 HTS: activators of MITF-driven TRPM1 promoter reporter, primary screen, cell-based, SK-MEL-5, luciferase, single point. SK-MEL-5 TRPM1-promoter luciferase, 24 h; % of positive control, neutral wells = 0. activation, % at 12.5 µM. 0.75% of 300,000 active. AID 588334, 2011;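 active = mean activation of at least 80% with every replicate also reaching 80%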
HSF1 activator: HSF-1 activators, primary screen, NIH3T3-HGL cells, MG132 stress, luminescence, single point; NIH3T3-HGL HSF-1 luciferase reporter, 8 h; 100% = twice DMSO control signal; activation, % at 9 µM; 1.7% of 300,000 active; AID 504408, 2011;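 active = mean replicate activation of at least 50% with a set share of replicates each reaching 50%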
SMARCA2 act: SMARCA2 (BRM) function activators, primary screen, cell-based, luminescence, high throughput. MG213 cells, MMTV-luciferase reporter, dexamethasone, overnight. activation, % at 9.1 µM. 1% of 370,000 active; in the data active = activation above about 7.8%
Hits are given with their value; ! = not active in a repeat.

How did COc1ccc(-c2nnc(-c3cccnc3)o2)cc1 do in these assays?
esBAF inh: inactive; HSF1 inh: inactive; Wnt act: 36; HSF1 activator: inactive; SMARCA2 act: inactive

Results for Cc1ccc(OC(=O)c2cccc(S(=O)(=O)N(C)C)c2)c(-n2nc3ccccc3n2)c1 ?
esBAF inh: inactive; Wnt act: inactive; MITF TRPM1 HTS: inactive; SMARCA2 act: inactive

Results for Cn1nc(N)c2c(-c3ccccc3)c(C#N)c(N)nc21 ?
HSF1 inh: -69; Wnt act: inactive; MITF TRPM1 HTS: inactive; HSF1 activator: inactive; SMARCA2 act: inactive

How did c1ccc(Oc2ccc(-c3ccn[nH]3)cc2)cc1 do in these assays?
HSF1 inh: inactive; Wnt act: inactive; MITF TRPM1 HTS: inconclusive; HSF1 activator: inactive; SMARCA2 act: inactive

How did O=C(Nc1ccccc1Cl)N1[C@H](CO)[C@@H]2c3ccccc3NC[C@@H]21 do in these assays?
esBAF inh: 61

What do the screens show for `COc1ccc(S(=O)(=O)N(C)C[C@H]2Oc3ccc(NC(=O)NC(C)C)cc3C(=O)N([C@@H](C)CO)C[C@H]2C)cc1`?
esBAF inh: inactive

Results for COc1ccccc1C#Cc1cnc2c(c1)C(=O)N([C@@H](C)CO)C[C@@H](C)[C@@H](CN(C)C(C)=O)O2 ?
esBAF inh: inactive

Results for COc1cccc2sc(NNC(=O)C3=COCCO3)nc12 ?
esBAF inh: 46.5; HSF1 inh: inactive; Wnt act: inactive; MITF TRPM1 HTS: inactive; HSF1 activator: inactive; SMARCA2 act: inactive

Results for CO[C@@H]1CN(C)C(=O)c2ccc(NC(=O)C3CC3)cc2OC[C@H](C)N(Cc2cccnc2)C[C@@H]1C ?
esBAF inh: inactive

How did CCc1ccc(C(=O)Cc2cc3cccc(OC)c3oc2=O)cc1 do in these assays?
esBAF inh: inconclusive; HSF1 inh: inactive; Wnt act: inactive; MITF TRPM1 HTS: inactive; HSF1 activator: 80; SMARCA2 act: inactive

Results for COc1cccc(-c2ccc3c(c2)[C@@H]2[C@@H](CCN2C(=O)c2cccc(F)c2)[C@@H](CO)N3)c1 ?
esBAF inh: inactive

Results for O=C(C[C@@H]1C=C[C@H](NC(=O)Nc2cccc(F)c2)[C@@H](CO)O1)NCC1CCCCC1 ?
esBAF inh: inactive

What do the screens show for `CCCSc1nc2c(cnn2-c2ccccc2)c(=O)[nH]1`?
esBAF inh: inactive; HSF1 inh: inactive; Wnt act: inactive; MITF TRPM1 HTS: inactive; HSF1 activator: inactive; SMARCA2 act: inactive

Results for O=C(NC(=S)N1CCN(c2ccc(F)cc2)CC1)c1cccs1 ?
esBAF inh: inactive; HSF1 inh: inactive; Wnt act: inactive; MITF TRPM1 HTS: inactive; HSF1 activator: 103; SMARCA2 act: inactive

Results for O=[N+]([O-])c1ccc(/C=N/NC(=S)Nc2ccccc2F)o1 ?
esBAF inh: inactive; HSF1 inh: inactive; MITF TRPM1 HTS: inactive; HSF1 activator: inactive; SMARCA2 act: inactive

How did COCCNC(=S)N(CCc1c(C)[nH]c2ccc(F)cc12)Cc1ccco1 do in these assays?
HSF1 inh: inactive; Wnt act: inactive; MITF TRPM1 HTS: inactive; HSF1 activator: 53; SMARCA2 act: inactive

Results for C[C@H](CO)N1C[C@H](C)[C@H](CN(C)C)Oc2ncc(-c3cccnc3)cc2C1=O ?
esBAF inh: inactive

Results for COc1cc(NC(=O)CSc2nnnn2Cc2ccccc2)cc(OC)c1 ?
HSF1 inh: inactive; Wnt act: inactive; MITF TRPM1 HTS: inactive; HSF1 activator: inactive; SMARCA2 act: inactive

How did CCc1ccccc1NC(=O)CC(c1ccc(OC)cc1)n1cccc1 (stereo not given) do in these assays?
esBAF inh: inactive; HSF1 inh: inactive; Wnt act: inactive; MITF TRPM1 HTS: inactive; HSF1 activator: 81; SMARCA2 act: inactive

Results for O=C(Cc1ccccc1)N1C[C@H]2[C@@H](c3ccccc31)[C@@H](CO)N2C(=O)c1cccc(F)c1 ?
esBAF inh: inactive

Results for Cc1cccc(OCCn2c(=O)oc3ccc(C)cc32)c1 ?
esBAF inh: inactive; HSF1 inh: inactive; Wnt act: inactive; MITF TRPM1 HTS: inactive; HSF1 activator: inactive; SMARCA2 act: inactive

Results for O=C(CC(=O)c1ccccn1)c1ccccc1 ?
Wnt act: 50; MITF TRPM1 HTS: inactive; SMARCA2 act: inactive

What do the screens show for `O=C(NCc1ccccc1)c1cc(-c2cccc(O)c2)on1`?
esBAF inh: 68; HSF1 inh: inactive; Wnt act: inactive; HSF1 activator: inactive; SMARCA2 act: inactive

How did C[C@H](CO)N1C[C@H](C)[C@@H](CN(C)Cc2ccc(Cl)c(Cl)c2)Oc2ccc(NC(=O)C3CC3)cc2CC1=O do in these assays?
esBAF inh: inactive

Results for CS(=O)c1nc(-c2ccc(Br)cc2)cc(-c2ccccc2)c1C#N (stereo not given) ?
esBAF inh: inactive; HSF1 inh: inactive; Wnt act: inactive; MITF TRPM1 HTS: inactive; HSF1 activator: 56; SMARCA2 act: inactive

Results for Nc1nn(-c2ccccc2)c(N)c1N=Nc1ccccc1F ?
HSF1 inh: inactive; Wnt act: inactive; MITF TRPM1 HTS: inactive; HSF1 activator: 59; SMARCA2 act: inactive

How did COC(=O)C1=C(C)N(Cc2ccccc2C(F)(F)F)C(=NCc2ccccc2)NC1c1ccc(C(F)(F)F)cc1 (stereo not given) do in these assays?
Wnt act: inactive; SMARCA2 act: inactive

What do the screens show for `C[C@H]1CN([C@@H](C)CO)C(=O)Cc2cc(NC(=O)CCN3CCOCC3)ccc2O[C@@H]1CN(C)S(=O)(=O)c1ccc(Cl)cc1`?
esBAF inh: inactive

Results for COc1cc(/C=N/NC(=O)CC2(C)OCCCO2)ccc1OCc1ccc(Cl)cc1Cl ?
HSF1 inh: inactive; MITF TRPM1 HTS: inactive; HSF1 activator: 67.9; SMARCA2 act: inactive

What do the screens show for `COc1ccc(NC(=O)N(C)C[C@H]2OCCCC[C@H](C)Oc3ccc(NS(=O)(=O)c4c(C)noc4C)cc3C(=O)N([C@@H](C)CO)C[C@H]2C)cc1`?
esBAF inh: inactive

Compound activity from PubChem BioAssay.
